The supplement of paper PMC11732987, “Enantioselective OTUD7B fragment discovery through chemoproteomics screening and high-throughput optimisation” (Communications Chemistry, 2025)

Legend:
Experiment in all cases: log2 ratio of Biotin-Ahx-Ub-VS probe labelling (fragment/DMSO); higher = less target engagement (more negative = stronger competition), active = hit call of the paper (q ≤ 0.05, log2 ratio ≤ -1)
Settings in all cases: compound concentration: 200 uM; treatment time: 3 h
USP19 = biological target: T1, USP19 (UniProt O94966)
T1 sequence (whole entry): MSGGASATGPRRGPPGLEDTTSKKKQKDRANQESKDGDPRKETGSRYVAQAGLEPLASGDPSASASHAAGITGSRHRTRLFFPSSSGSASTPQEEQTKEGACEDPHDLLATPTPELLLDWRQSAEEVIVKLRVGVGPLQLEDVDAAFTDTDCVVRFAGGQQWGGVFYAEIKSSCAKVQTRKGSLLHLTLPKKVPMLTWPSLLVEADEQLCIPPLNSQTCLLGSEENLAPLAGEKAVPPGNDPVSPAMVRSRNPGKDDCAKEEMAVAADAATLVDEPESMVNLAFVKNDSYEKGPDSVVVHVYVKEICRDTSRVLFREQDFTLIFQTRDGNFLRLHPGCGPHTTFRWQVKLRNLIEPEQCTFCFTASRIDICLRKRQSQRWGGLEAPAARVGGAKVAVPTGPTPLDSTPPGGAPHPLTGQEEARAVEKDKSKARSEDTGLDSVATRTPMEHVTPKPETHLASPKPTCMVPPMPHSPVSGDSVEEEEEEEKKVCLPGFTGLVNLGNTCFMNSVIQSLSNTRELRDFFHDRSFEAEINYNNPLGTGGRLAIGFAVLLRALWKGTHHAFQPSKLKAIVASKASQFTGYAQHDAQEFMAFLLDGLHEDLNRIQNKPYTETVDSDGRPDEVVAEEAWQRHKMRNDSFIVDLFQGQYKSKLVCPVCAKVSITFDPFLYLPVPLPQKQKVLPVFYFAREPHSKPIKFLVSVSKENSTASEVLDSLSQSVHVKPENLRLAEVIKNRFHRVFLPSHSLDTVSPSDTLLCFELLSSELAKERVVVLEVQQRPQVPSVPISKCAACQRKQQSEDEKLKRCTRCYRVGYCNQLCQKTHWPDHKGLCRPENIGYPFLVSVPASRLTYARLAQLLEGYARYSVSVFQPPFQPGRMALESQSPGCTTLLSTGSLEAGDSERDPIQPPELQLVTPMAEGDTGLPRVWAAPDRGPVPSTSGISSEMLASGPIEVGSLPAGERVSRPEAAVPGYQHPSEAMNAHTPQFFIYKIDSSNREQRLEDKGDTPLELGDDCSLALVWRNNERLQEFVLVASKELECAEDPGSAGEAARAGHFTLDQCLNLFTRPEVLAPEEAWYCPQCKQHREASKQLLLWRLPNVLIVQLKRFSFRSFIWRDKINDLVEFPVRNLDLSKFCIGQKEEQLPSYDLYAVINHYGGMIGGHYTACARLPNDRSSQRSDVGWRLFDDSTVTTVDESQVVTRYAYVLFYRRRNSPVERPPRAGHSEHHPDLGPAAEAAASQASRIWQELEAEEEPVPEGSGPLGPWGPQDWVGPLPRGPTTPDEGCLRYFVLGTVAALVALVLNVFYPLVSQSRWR
Procedure, shortened: (§1)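 Average log2 ratios of fragment over vehicle were obtained by unpaired t-test from global-median-normalised Spectronaut label-free quantities. Proteins with ≥2 unique peptides were included. HEK293T lysate (495 µg per sample) was treated in triplicate with fragment at 200 µM or vehicle for 3 h, then with Biotin-Ahx-Ub-VS at 0.5 µM final for 1 h, and labelled DUBs were NeutrAvidin-enriched and run by diaPASEF LC-MS/MS.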

USP22 = biological target: T2, USP22 (UniProt Q9UPT9)
T2 sequence (whole entry): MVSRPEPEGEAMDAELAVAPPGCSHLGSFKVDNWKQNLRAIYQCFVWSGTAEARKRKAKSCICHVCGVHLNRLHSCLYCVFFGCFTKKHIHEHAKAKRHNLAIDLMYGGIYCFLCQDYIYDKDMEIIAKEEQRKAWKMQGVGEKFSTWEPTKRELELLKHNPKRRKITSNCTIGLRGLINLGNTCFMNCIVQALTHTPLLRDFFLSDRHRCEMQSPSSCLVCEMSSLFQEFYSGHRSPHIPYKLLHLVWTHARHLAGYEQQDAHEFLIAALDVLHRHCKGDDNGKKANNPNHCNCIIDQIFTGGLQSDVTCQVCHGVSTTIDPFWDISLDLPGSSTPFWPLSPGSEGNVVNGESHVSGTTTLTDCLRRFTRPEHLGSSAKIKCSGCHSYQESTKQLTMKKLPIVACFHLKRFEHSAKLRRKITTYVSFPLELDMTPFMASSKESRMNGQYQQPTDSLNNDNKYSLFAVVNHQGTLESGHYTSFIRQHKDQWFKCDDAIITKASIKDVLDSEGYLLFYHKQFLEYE
Procedure, shortened: as §1

USP24 = USP24 (UniProt Q9UPU5)
Procedure, shortened: as §1

USP25 = biological target: T3, USP25 (UniProt Q9UHP3)
T3 sequence (whole entry): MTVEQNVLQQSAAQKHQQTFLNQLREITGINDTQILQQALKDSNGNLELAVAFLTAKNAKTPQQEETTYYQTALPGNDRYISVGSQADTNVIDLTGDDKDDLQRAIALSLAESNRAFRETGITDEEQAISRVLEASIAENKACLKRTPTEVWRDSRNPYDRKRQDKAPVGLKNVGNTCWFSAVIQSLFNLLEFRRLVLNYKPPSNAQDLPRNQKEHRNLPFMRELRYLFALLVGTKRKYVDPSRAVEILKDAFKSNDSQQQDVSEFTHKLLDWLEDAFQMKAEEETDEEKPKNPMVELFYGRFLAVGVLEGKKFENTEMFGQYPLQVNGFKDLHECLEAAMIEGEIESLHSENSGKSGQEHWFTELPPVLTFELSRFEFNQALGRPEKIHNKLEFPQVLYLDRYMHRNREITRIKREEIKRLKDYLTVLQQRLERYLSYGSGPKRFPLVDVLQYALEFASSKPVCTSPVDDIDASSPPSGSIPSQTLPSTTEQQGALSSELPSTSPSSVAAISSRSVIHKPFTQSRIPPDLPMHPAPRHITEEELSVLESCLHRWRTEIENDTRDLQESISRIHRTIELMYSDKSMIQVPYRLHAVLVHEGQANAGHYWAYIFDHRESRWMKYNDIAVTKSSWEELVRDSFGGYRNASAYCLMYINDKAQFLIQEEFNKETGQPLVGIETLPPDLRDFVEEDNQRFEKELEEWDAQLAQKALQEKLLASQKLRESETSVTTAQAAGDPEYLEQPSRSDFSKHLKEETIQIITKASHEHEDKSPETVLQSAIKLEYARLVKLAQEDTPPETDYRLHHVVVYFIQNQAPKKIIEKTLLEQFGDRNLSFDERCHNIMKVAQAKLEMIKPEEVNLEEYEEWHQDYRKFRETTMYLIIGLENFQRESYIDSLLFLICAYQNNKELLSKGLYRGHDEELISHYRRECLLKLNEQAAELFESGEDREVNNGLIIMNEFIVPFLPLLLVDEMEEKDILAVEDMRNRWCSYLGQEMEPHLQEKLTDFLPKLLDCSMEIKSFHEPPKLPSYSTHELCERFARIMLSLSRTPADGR
Procedure, shortened: as §1

USP28 = biological target: T4, USP28 (UniProt Q96RU2)
T4 sequence (whole entry): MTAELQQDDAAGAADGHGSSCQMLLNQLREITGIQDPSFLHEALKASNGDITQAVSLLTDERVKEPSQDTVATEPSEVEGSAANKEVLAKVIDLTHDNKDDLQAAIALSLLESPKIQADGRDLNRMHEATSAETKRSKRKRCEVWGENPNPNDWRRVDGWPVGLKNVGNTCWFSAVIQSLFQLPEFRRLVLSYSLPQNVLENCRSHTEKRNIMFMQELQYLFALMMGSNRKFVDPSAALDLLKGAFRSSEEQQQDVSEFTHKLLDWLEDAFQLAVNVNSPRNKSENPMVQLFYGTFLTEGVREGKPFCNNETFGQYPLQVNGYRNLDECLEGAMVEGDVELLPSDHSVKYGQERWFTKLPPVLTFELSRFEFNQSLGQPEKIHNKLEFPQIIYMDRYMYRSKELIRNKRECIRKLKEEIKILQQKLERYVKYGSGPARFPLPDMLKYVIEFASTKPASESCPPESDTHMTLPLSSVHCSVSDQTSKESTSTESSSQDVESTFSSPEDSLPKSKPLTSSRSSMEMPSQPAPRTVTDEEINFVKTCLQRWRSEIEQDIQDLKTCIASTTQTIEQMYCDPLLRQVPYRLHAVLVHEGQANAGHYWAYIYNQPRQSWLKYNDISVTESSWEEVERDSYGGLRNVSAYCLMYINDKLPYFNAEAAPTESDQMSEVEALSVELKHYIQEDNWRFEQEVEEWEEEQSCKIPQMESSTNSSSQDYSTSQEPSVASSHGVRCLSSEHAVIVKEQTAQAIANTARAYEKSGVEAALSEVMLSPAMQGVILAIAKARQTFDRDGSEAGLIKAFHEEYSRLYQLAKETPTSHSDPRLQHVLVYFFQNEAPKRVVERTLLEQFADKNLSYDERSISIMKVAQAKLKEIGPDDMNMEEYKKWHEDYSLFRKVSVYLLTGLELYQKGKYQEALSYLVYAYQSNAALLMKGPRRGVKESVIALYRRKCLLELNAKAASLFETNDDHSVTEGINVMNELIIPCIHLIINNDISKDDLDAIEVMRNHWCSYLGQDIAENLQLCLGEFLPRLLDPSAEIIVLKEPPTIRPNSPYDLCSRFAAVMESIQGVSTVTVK
Procedure, shortened: as §1

Measured: log2 ratio of Biotin-Ahx-Ub-VS probe labelling

Chain of USP24 (Q9UPU5 whole entry): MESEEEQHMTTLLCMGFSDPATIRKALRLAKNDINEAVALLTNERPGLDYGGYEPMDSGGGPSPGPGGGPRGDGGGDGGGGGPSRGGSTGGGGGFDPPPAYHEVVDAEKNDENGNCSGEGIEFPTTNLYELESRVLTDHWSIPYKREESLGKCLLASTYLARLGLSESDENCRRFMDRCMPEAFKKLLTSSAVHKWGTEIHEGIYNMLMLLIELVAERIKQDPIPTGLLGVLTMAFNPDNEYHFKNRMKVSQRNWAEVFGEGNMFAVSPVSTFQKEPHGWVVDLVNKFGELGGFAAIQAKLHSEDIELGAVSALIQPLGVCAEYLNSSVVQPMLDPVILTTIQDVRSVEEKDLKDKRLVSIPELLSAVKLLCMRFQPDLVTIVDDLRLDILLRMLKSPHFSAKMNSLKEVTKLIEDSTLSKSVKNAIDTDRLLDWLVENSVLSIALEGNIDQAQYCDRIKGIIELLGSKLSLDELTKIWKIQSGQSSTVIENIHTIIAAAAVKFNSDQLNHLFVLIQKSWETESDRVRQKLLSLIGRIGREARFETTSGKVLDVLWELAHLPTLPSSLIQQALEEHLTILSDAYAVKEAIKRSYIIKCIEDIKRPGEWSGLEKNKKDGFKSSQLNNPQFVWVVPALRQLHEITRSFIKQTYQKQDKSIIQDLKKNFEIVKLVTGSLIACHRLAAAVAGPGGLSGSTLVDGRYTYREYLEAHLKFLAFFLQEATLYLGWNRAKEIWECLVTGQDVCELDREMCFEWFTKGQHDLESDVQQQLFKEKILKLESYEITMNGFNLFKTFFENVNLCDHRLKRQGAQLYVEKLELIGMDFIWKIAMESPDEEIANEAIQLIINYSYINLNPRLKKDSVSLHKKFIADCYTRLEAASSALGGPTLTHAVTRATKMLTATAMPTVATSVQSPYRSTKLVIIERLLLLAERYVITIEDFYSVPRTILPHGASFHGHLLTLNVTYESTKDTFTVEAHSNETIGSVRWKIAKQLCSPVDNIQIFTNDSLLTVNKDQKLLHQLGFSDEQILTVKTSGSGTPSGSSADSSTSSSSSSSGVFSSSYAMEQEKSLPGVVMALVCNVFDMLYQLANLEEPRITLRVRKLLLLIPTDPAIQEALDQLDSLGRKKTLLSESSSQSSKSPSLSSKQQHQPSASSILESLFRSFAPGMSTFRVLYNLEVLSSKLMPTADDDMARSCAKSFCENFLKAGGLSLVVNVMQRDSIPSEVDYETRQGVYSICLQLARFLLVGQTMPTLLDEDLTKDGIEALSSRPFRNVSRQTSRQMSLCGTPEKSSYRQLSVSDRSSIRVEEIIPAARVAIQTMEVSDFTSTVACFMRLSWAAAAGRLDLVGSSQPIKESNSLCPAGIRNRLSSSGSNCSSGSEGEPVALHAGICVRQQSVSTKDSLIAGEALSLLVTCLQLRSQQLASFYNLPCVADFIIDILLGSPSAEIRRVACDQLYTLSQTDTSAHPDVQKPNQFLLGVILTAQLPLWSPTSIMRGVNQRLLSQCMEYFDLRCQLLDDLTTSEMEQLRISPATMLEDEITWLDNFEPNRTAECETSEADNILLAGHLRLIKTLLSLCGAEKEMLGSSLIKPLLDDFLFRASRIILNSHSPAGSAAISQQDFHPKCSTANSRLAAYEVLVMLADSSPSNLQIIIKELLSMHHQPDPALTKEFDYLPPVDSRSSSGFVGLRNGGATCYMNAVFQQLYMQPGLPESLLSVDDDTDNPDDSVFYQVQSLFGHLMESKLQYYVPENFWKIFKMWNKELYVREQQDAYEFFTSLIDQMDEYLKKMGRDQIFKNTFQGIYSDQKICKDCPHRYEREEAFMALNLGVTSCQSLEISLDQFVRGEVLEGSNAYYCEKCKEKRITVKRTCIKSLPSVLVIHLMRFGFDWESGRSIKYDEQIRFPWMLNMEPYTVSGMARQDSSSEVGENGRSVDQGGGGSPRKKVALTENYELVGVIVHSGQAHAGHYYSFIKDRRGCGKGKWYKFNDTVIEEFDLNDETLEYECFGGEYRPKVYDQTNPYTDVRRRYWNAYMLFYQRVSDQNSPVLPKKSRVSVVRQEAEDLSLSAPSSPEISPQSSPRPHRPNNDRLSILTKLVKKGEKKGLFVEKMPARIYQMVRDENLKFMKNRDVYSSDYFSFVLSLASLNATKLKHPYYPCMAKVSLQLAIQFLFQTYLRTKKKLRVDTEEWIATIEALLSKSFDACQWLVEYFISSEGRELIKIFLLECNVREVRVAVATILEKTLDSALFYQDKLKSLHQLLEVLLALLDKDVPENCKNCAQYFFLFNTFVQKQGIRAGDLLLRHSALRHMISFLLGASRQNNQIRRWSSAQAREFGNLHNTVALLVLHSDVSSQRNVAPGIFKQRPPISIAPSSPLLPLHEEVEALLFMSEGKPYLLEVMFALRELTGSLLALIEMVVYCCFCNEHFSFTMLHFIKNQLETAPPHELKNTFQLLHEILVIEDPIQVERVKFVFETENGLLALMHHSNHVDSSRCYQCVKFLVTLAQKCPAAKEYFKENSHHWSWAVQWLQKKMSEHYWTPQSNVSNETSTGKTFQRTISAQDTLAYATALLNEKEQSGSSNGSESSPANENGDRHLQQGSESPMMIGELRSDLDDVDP

COc1ccccc1C(C)NC(=O)CCl (stereo not given)
inactive: USP19 -0.243 | USP22 -0.46 | USP24 -0.363 | USP25 -0.536 | USP28 -0.666
